# Measured values published in PubChem BioAssay (NCATS).
# Inconclusive results are not listed. Where a call stands in place of a potency, no number is given. Values without a mark were called inactive. Calls of active or inactive are those of the source. Calls come from the whole dose curve; as a rule, active = well fitted inhibition curve with a large enough effect; inconclusive = small, poorly fitted or top-dose-only effect; inactive = flat fitted curve, though single readings scatter.
# Molecular target: Aldehyde dehydrogenase, mitochondrial (Homo sapiens) (UniProt P05091)
# Experiment: qHTS for Inhibitors of the Aldehyde Dehydrogenase Family (ALDH2) Primary screen (AID 2061308); note: nearly all actives have a fitted effect of over 55% in size
# Conditions: ALDH2 enzyme inhibition qHTS, 1536-well; series mostly up to 56 µM
SMILES,Potency,"activity change, negative = inhibition"
NC(=O)C1CCN(c2nnc(-c3ccc(Br)cc3)s2)CC1,inactive,–
COc1cccc(C2c3c(ncn(-c4ccccc4C(C)(C)C)c3=N)Oc3ccc4ccccc4c32)c1 (stereo not given),inactive,–
COc1cccc(CNc2ccc([S+](=O)([O-])Nc3ccccc3)cc2)c1Cl,inactive,–
Cc1cnc(-c2ccccc2C(C)C)nc1NCc1cccnc1,inactive,–
CC(=O)Oc1ccc(C2(c3ccc(OC(C)=O)cc3)Oc3ccccc3NC2=O)cc1,inactive,–
O=C(Nc1ccc(S(=O)(=O)Nc2nccs2)cc1)C1CCC2(CC1)CC2,inactive,–
CCNC(=O)c1ccc(-c2ccc3ncnc(NCc4nccs4)c3c2)o1,inactive,–
O=C1CCCC2=C1C1(CCCOC1)N=C(Nc1nc3ccccc3o1)N2 (stereo not given),inactive,–
C=C(C)C(=O)O[C@H]1[C@H]2C(=C)C(=O)O[C@@H]2C[C@@H](C)[C@@H]2O[C@@H]2C(=O)[C@](C)(O)[C@@H]1OC(=O)C(=C)C,inactive,–
COc1cccc(NC(=S)N2CCN(c3ccccc3C(F)(F)F)CC2)n1,inactive,–
Cc1cc(C)n2ncc(C(=O)Nc3ccc(Br)cc3)c2n1,inactive,–
Cn1nnnc1Sc1ncnc2scc(-c3cccc(C(F)(F)F)c3)c12,inactive,–
COc1cccc(-c2ccc3ncnc(N(C)Cc4ccco4)c3c2)c1,inactive,–
CCCn1c(C)nc2c(Nc3ccccc3)nc(C)nc21,inactive,–
O=C(Nc1nnc(-c2ccco2)o1)c1ccc(C(F)(F)F)cc1,inactive,–
c1ccc(-n2cc(-c3nnc4n3CCCCC4)c3ccccc32)cc1,inactive,–
Fc1cc(F)cc(Nc2nc(Cl)nc(NC3CCCC3)n2)c1,inactive,–
Cc1cnc(-c2ccccc2C(C)C)nc1NC(C)c1ccc(-c2cccnc2)cc1 (stereo not given),inactive,–
O=S(=O)(NCC1CN(S(=O)(=O)c2ccc3c(c2)OCCO3)C1)c1c(F)cccc1F,inactive,–
Cc1ccc(OCCn2c(CCNC(=O)c3ccccc3Br)nc3ccccc32)cc1,inactive,–

SMILES,Potency,"activity change, negative = inhibition"
Cc1ccnc(NC(=S)N2CCN(c3ncc(C(F)(F)F)cc3Cl)CC2)c1,inactive,–
Cc1cnc(-c2ccccc2C(F)F)nc1NCC1CN(c2cnccn2)C1,inactive,–
Cc1cccc(CNc2ncnc3ccc(-c4ccccc4Cl)cc23)c1,inactive,–
Oc1ccc(-c2nn[nH]n2)c2cccnc12,inactive,–
Cc1ccc(OCCn2c(CCNC(=O)c3cccc(C#N)c3)nc3ccccc32)cc1,inactive,–
O=C(O)c1ccc2c(c1)C(=O)N([C@@H](Cc1ccc(O)cc1)C(=O)O)C2=O,inactive,–
Cc1ccc(S(=O)(=O)Nc2ccccc2C(=O)Nc2nc(-c3ccccc3)c(Br)s2)cc1,inactive,–
CN(c1cccc2cccnc12)S(=O)(=O)c1ccccc1,inactive,–
CC(=O)O[C@H]1CC(C)(C)CC2[C@]13CO[C@@]21CCC2[C@@]4(C)CC[C@H](O[C@@H]5OC[C@H](O[C@@H]6O[C@H](CO)[C@@H](O)[C@H](O)[C@H]6O[C@@H]6OC[C@@H](O[C@@H]7O[C@H](CO)[C@@H](O)[C@H](O)[C@H]7O)[C@H](O)[C@H]6O)[C@H](O)[C@H]5O[C@@H]5O[C@H](CO)[C@@H](O)[C@H](O)[C@H]5O)[C@@](C)(CO)C4CC[C@@]2(C)[C@]1(C)C[C@H]3O (stereo not given in full),–,0.34% [at 11.2 µM]
N#CN1CCC(NS(=O)(=O)c2ccc(C(F)(F)F)cc2)C1 (stereo not given),inactive,–
C(=Nc1cccnc1)c1cccs1,inactive,–
Fc1cccc(Nc2nc(-c3ccncc3)nc3ccccc23)c1,inactive,–
C=C(C)C(=O)OC1C(OC(C)=O)/C(C=O)=C\CC/C(CO)=C/C2OC(=O)C(=C)C21 (stereo not given),inactive,–
O=C(Cc1ccc(Cl)c(Cl)c1)Nc1ccc([S+](=O)([O-])Nc2ccccn2)cc1,inactive,–
Cc1cccc(-n2cnc3cc(C(=O)N4CCCCC4)ccc32)c1,inactive,–
CCN1CCCC1Cn1c(-c2ccccc2)nc2c(N3CCOCC3)nc(C)nc21 (stereo not given),inactive,–
COc1cc(-c2ncn(/C=C\C(=O)OC(C)C)n2)cc(C(F)(F)F)c1,inactive,–
CC(C)N1CCc2c(sc(NC(=O)C3CCCC3)c2-c2nc3ccccc3s2)C1,inactive,–
COc1cc(O)c(C(CC(=O)N2CCCC2)c2ccc3c(c2)OCO3)c(OC)c1 (stereo not given),inactive,–
Cc1sc(NC(=O)Cc2ccc3c(c2)OCO3)nc1-c1ccc2c(c1)CCN2C(=O)c1ccccc1F,inactive,–
